Records with an inconclusive call do not appear. Unmarked numbers belong to inactive results. Active and inactive are the calls of the source. Calls follow the shape of the dose curve; as a rule, active = well fitted inhibition curve with a large enough effect; inconclusive = small, poorly fitted or top-dose-only effect; inactive = flat fitted curve, though single readings scatter.

Our source for the Potency, max response and outcome values is PubChem BioAssay (NCATS).

The subject of one assay is Dd2. In words: qHTS profiling for inhibitors of Plasmodium falciparum proliferation (AID 504749). The note with it: P. falciparum in erythrocytes, SYBR Green DNA, 72 h; series mostly up to 28.7 µM. The procedure, abridged:
(§1)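 P. falciparum-infected erythrocytes (0.3% parasitemia, 2.5% hematocrit) incubated with compound 72 h at 37 C, 5% CO2. Parasite DNA detected by SYBR Green after lysis, overnight at room temperature; normalised to 0.29 uM artemisinin and DMSO.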

The test system of the next assay is ECU. The assay is described as above. The note with it: P. falciparum in erythrocytes, SYBR Green DNA, 72 h; series mostly up to 28.7 µM. An outline of the steps: as §1
The subject of a further assay is FAB9. Described as above. The note with it: P. falciparum in erythrocytes, SYBR Green DNA, 72 h; series mostly up to 28.7 µM. An outline of the steps:
as §1

Another assay concerns GB4. The assay is described as above. The note with it: P. falciparum in erythrocytes, SYBR Green DNA, 72 h; series mostly up to 28.7 µM. The procedure, abridged: as §1
The next assay has as its system HB3. The assay is described as above. The note with it: P. falciparum in erythrocytes, SYBR Green DNA, 72 h; series mostly up to 28.7 µM. The procedure, abridged:
as §1

Another assay deals with ICS. The description is as above. The note with it: P. falciparum in erythrocytes, SYBR Green DNA, 72 h; series mostly up to 28.7 µM. The procedure, abridged:
as §1

A further assay has as its system JCK. The assay is described as above. The note with it: P. falciparum in erythrocytes, SYBR Green DNA, 72 h; series mostly up to 28.7 µM. An outline of the steps:
as §1

A further assay relates to N140. The description is as above. The note with it: P. falciparum in erythrocytes, SYBR Green DNA, 72 h; series mostly up to 28.7 µM. An outline of the steps:
as §1

The next assay concerns P93_24. The description is as above. The note with it: P. falciparum in erythrocytes, SYBR Green DNA, 72 h; series mostly up to 28.7 µM. The procedure, abridged:
as §1

For a further assay, the system named is P94_40. Described as above. The note with it: P. falciparum in erythrocytes, SYBR Green DNA, 72 h; series mostly up to 28.7 µM. The procedure, abridged:
as §1

The subject of another assay is PAD. The assay is described as above. The note with it: P. falciparum in erythrocytes, SYBR Green DNA, 72 h; series mostly up to 28.7 µM. The procedure, abridged:
as §1

Another assay has as its system PC15. Described as above. The note with it: P. falciparum in erythrocytes, SYBR Green DNA, 72 h; series mostly up to 28.7 µM. An outline of the steps: as §1
In a further assay the test system is PC26. The assay is described as above. The note with it: P. falciparum in erythrocytes, SYBR Green DNA, 72 h; series mostly up to 28.7 µM. An outline of the steps:
as §1

In the next assay the test system is PC49. The assay is described as above. The note with it: P. falciparum in erythrocytes, SYBR Green DNA, 72 h; series mostly up to 28.7 µM. An outline of the steps: as §1
The test system of the next assay is SC27B. Described as above. The note with it: P. falciparum in erythrocytes, SYBR Green DNA, 72 h; series mostly up to 28.7 µM. The procedure, abridged:
as §1

In another assay the test system is TAB109. Described as above. The note with it: P. falciparum in erythrocytes, SYBR Green DNA, 72 h; series mostly up to 28.7 µM. The procedure, abridged: as §1
A further assay relates to TAB113. The description is as above. The note with it: P. falciparum in erythrocytes, SYBR Green DNA, 72 h; series mostly up to 28.7 µM. An outline of the steps: as §1
Another assay has as its system TAB165. Described as above. The note with it: P. falciparum in erythrocytes, SYBR Green DNA, 72 h; series mostly up to 28.7 µM. The procedure, abridged:
as §1

The subject of the next assay is W2. The assay is described as above. The note with it: P. falciparum in erythrocytes, SYBR Green DNA, 72 h; series mostly up to 28.7 µM. An outline of the steps:
as §1

In the next assay the test system is CRL-7250. In words: Cytotoxic Profiling of Annotated Libraries Using Quantitative High-Throughput Screening (AID 1296008). As to max response: % is scaled to controls: 0 for no effect and ±100 for the full control effect. The note with it: Five cell lines viability, CellTiter-Glo ATP luminescence, 48-72 h; max response: stronger effect = lower value. The procedure, abridged: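 Cells exposed to compounds for 48 or 72 hr at 37 degrees Celsius. Viability read as ATP-coupled luminescence with CellTiter-Glo after 10 min at room temperature.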
Also: nearly all actives have a fitted effect of over 60% in size.
Potency is read from the fitted curve at half-maximal effect.

In the case of `Cc1nc2c([nH]1)c(=O)n(C)c(=O)n2Cc1ccco1`, the Potency result in the assay with Dd2, in the assay with ECU, with FAB9, with GB4, with HB3 and with ICS was “inactive” in each case. Also, the Potency result in the assay with JCK, with N140, in the assay on P93_24, in the assay on P94_40, in the assay on PAD and in the assay with PC15 was “inactive” in each case. Moreover, the Potency entry in the assay with PC26, in the assay on PC49, in the assay on SC27B, with TAB109, with TAB113 and in the assay on TAB165 was “inactive” throughout. The Potency entry in the assay with W2 is “inactive”. In addition, the max response in the assay on CRL-7250 was 0.6%.

Consider `CN1C(=O)CC[C@H]1c1cccnc1`, for which, in the assay on CRL-7250, the max response is -11.6%.

As for `N[C@@H](COP(=O)(O)O)C(=O)O`, the molecule was classed as inactive in the assay with CRL-7250.

With `CCn1ccnc1CC1COc2ccccc2O1` (centres undefined), the Potency entry in the assay on Dd2, in the assay on ECU, with FAB9, in the assay with GB4, in the assay on HB3 and with ICS was “inactive” throughout. Further, the Potency entry with JCK, in the assay on N140, with P93_24, with P94_40, with PAD and in the assay with PC15 was “inactive” each time. The Potency entry in the assay with PC26, with PC49, with SC27B, in the assay with TAB109, in the assay on TAB113 and in the assay on TAB165 was “inactive” in each case. Besides, the max response in the assay with CRL-7250 was -3.72%.

For the molecule `Cc1ccc(/C(=C\CN2CCCC2)c2ccccn2)cc1`, the max response with CRL-7250 is 0.263%.

For the molecule `C[C@]12C=CC(=O)C=C1CC[C@H]1[C@@H]3C[C@@H](O)[C@](O)(C(=O)CO)[C@@]3(C)C[C@H](O)[C@@]12F`, the max response with CRL-7250 is 3.67%.

For the molecule `CN(C)[C@@H]1C(=O)C(C(N)=O)=C(O)[C@@]2(O)C(=O)C3=C(O)c4c(O)ccc(Cl)c4[C@@H](O)[C@H]3C[C@@H]12`, in the assay on CRL-7250, the molecule was classed as inactive.

With `CCCN(CCC)C(=O)C(CCC(=O)O)NC(=O)c1ccccc1` (centres undefined), the max response in the assay with CRL-7250 is -4.87%.

For the molecule `Nc1nc(N)c2nc(-c3ccccc3)c(N)nc2n1`, the Potency entry with Dd2, with HB3, in the assay on ICS, with JCK, in the assay with N140 and in the assay with P93_24 was “inactive” each time. Further, the Potency result in the assay on P94_40, with PAD, in the assay on PC15, in the assay on PC26, in the assay on PC49 and in the assay with SC27B was “inactive” each time. In addition, the Potency entry with TAB109, with TAB113 and in the assay on TAB165 was “inactive” in each case. The Potency is 2.82 µM (active) in the assay with ECU, 3.16 µM (active) in the assay on FAB9 and 1.35 µM (active) in the assay on GB4. The max response in the assay with CRL-7250 was -19.7%.

Turning to `CCN1CCc2nc(N)oc2CC1`, the Potency result in the assay with Dd2, with ECU, in the assay on FAB9, in the assay with GB4, in the assay with HB3 and in the assay on ICS was “inactive” each time. The Potency result in the assay with JCK, in the assay on N140, with P93_24, in the assay on P94_40, in the assay with PAD and in the assay with PC15 was “inactive” each time. The Potency entry in the assay with PC26, in the assay with PC49, with SC27B, with TAB109, in the assay with TAB113 and in the assay on TAB165 was “inactive” each time. In addition, the Potency entry with W2 was “inactive”. The max response in the assay with CRL-7250 was 2.68%.

Take `C[C@H](CS)C(=O)N1CCC[C@H]1C(=O)O`: the Potency result with Dd2, with ECU, in the assay on FAB9, in the assay on GB4, in the assay with HB3 and in the assay on ICS was “inactive” in each case. Besides, the Potency result in the assay on JCK, in the assay with N140, in the assay with P93_24, with P94_40, in the assay with PAD and in the assay with PC15 was “inactive” in each case. In addition, the Potency entry in the assay on PC26, with PC49, in the assay on SC27B, in the assay with TAB109, with TAB113 and in the assay on TAB165 was “inactive” each time. In addition, the Potency result with W2 was “inactive”. The max response with CRL-7250 is 1.04%.

With `COC(=O)C1=C(C)NC(C)=C(C(=O)OCCN(C)Cc2ccccc2)C1c1cccc([N+](=O)[O-])c1` (centres undefined), the Potency with CRL-7250 was 21.1 µM (active).

Turning to `CN(C)C(=O)Oc1cccc([N+](C)(C)C)c1`, the Potency result in the assay on Dd2, with ECU, with FAB9, in the assay with GB4, in the assay on HB3 and in the assay with ICS was “inactive” in each case. Also, the Potency result in the assay on JCK, with N140, in the assay with P93_24, in the assay with P94_40, in the assay with PAD and in the assay with PC15 was “inactive” in each case. For the same molecule, the Potency entry in the assay on PC26, in the assay on PC49, with SC27B, in the assay on TAB109, in the assay with TAB113 and in the assay on TAB165 was “inactive” in each case. For the same molecule, the Potency entry with W2 was “inactive”. Further, the outcome in the assay on CRL-7250 was inactive.

For `O=C(CCNNC(=O)c1ccncc1)NCc1ccccc1`, the Potency result with Dd2, in the assay on ECU, in the assay with FAB9, in the assay on GB4, in the assay on HB3 and in the assay with ICS was “inactive” throughout. Further, the Potency result in the assay on JCK, with N140, in the assay on P93_24, in the assay on P94_40, in the assay on PAD and in the assay on PC15 was “inactive” throughout. Further, the Potency entry in the assay on PC26, with PC49, in the assay on SC27B, in the assay with TAB109, with TAB113 and with TAB165 was “inactive” each time. In addition, the max response in the assay with CRL-7250 was 0.469%.

As to `CC(=O)OCC1=C(C(=O)O)N2C(=O)[C@@H](NC(=O)Cc3cccs3)[C@H]2SC1`, the Potency result in the assay with Dd2, in the assay on ECU, in the assay on FAB9, in the assay with GB4, in the assay on HB3 and with ICS was “inactive” each time. For the same molecule, the Potency entry with JCK, in the assay with N140, in the assay with P93_24, with P94_40, in the assay with PAD and in the assay on PC15 was “inactive” in each case. For the same molecule, the Potency result in the assay on PC26, in the assay with PC49, in the assay with SC27B, with TAB109, with TAB113 and in the assay on TAB165 was “inactive” each time. The Potency entry in the assay with W2 was “inactive”. Further, the max response in the assay on CRL-7250 is 1.94%.

`CC(=O)Nc1nnc(S(N)(=O)=O)s1`: the Potency result with Dd2, in the assay with ECU, in the assay on FAB9, with GB4, in the assay on HB3 and with ICS was “inactive” in each case. Besides, the Potency result with JCK, in the assay on N140, in the assay with P93_24, in the assay with P94_40, in the assay with PAD and with PC15 was “inactive” throughout. The Potency result with PC26, with PC49, in the assay with SC27B, with TAB109, in the assay on TAB113 and with TAB165 was “inactive” each time. Also, in the assay with W2, the Potency result was “inactive”. In the assay with CRL-7250, the molecule was called inactive.

As to `CCN(CC)CCCN(c1ccccc1)C1Cc2ccccc2C1`, the Potency is 3.98 µM (active) in the assay on Dd2; 3.98 µM (active) in the assay on ECU; 5.62 µM (active) in the assay on FAB9; 6.01 µM (active) in the assay on GB4; 11.2 µM (active) in the assay with HB3; 3.55 µM (active) in the assay on ICS. Also, the Potency was 11.2 µM (active) in the assay with JCK; 5.01 µM (active) in the assay with N140; 4.47 µM (active) in the assay on P93_24; 5.01 µM (active) in the assay with P94_40; 4.47 µM (active) in the assay on PAD; 4.47 µM (active) in the assay with PC15. Further, the Potency is 7.57 µM (active) in the assay with PC26; 3.98 µM (active) with PC49; 7.94 µM (active) with SC27B; 3.55 µM (active) in the assay with TAB109; 3.98 µM (active) in the assay on TAB113; 3.98 µM (active) in the assay on TAB165. Also, in the assay with W2, the Potency is 0.601 µM (active). Further, the max response in the assay with CRL-7250 is 2.42%.
